Test results as given in ChEMBL document CHEMBL1961873, “Compounds: GSK PKIS; Assays: Nanosyn kinase panel” (2012).

Experiments:
[1] = molecular target: T1, Serine/threonine-protein kinase TBK1 (Homo sapiens) (UniProt Q9UHD2); details: at 1 µM;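 also: values are mean inhibition of TBK1, screened as part of the GSK published kinase inhibitor set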
T1 sequence (whole entry): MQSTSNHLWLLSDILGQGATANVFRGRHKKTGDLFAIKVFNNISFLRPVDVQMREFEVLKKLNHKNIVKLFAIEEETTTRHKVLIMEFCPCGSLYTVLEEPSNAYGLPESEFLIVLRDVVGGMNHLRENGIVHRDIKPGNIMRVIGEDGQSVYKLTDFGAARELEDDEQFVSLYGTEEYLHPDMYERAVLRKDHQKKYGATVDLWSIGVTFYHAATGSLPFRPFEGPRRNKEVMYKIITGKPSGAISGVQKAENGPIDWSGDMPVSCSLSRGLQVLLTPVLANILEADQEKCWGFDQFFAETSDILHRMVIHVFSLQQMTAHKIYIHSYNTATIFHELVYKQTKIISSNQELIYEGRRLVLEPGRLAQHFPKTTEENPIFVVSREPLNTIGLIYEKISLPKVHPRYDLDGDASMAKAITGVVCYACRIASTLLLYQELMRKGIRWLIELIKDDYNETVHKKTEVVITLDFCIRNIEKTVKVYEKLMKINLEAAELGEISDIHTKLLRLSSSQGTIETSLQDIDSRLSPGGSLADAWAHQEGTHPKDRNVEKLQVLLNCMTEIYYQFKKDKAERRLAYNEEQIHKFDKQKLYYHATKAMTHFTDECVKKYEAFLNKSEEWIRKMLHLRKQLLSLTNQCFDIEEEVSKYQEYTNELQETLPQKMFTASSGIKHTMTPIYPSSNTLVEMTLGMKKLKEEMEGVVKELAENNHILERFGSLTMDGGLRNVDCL

[2] = molecular target: T2, Testis-specific serine/threonine-protein kinase 1 (Homo sapiens) (UniProt Q9BXA7); details: at 0.1 µM
T2 sequence (whole entry): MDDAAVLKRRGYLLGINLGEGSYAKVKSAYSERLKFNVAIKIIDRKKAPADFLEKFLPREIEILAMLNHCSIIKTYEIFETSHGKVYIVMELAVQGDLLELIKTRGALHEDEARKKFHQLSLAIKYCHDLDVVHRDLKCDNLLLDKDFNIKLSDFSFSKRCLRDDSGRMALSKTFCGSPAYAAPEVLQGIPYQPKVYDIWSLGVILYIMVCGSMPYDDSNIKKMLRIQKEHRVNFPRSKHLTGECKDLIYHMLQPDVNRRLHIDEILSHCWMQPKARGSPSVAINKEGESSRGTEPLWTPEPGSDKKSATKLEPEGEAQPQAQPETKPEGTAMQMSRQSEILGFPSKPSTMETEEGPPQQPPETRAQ

[3] = molecular target: T2, Testis-specific serine/threonine-protein kinase 1 (Homo sapiens); details: at 1 µM
[4] = molecular target: T3, Testis-specific serine/threonine-protein kinase 2 (Homo sapiens) (UniProt Q96PF2); details: at 0.1 µM
T3 sequence (whole entry): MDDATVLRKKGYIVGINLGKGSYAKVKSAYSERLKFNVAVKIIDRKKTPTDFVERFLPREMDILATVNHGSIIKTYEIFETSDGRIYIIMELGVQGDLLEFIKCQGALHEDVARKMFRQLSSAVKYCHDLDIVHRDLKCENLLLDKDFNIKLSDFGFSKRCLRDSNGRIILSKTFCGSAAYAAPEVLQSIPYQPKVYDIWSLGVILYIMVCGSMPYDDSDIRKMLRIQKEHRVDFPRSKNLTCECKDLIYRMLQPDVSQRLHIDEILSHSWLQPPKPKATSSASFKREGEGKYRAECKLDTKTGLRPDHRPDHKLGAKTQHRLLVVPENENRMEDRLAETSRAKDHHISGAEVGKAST

[5] = molecular target: T3, Testis-specific serine/threonine-protein kinase 2 (Homo sapiens); details: at 1 µM
[6] = molecular target: Casein kinase I isoform alpha (Homo sapiens) (UniProt P48729); details: at 0.1 µM
[7] = molecular target: Casein kinase I isoform alpha (Homo sapiens) (UniProt P48729); details: at 1 µM
[8] = molecular target: Casein kinase I isoform gamma-1 (Homo sapiens) (UniProt Q9HCP0); details: at 0.1 µM
[9] = molecular target: Casein kinase I isoform gamma-1 (Homo sapiens) (UniProt Q9HCP0); details: at 1 µM
[10] = molecular target: Casein kinase I isoform gamma-2 (Homo sapiens) (UniProt P78368); details: at 0.1 µM
[11] = molecular target: Casein kinase I isoform gamma-2 (Homo sapiens) (UniProt P78368); details: at 1 µM
[12] = molecular target: Casein kinase I isoform gamma-3 (Homo sapiens) (UniProt Q9Y6M4); details: at 0.1 µM
[13] = molecular target: Casein kinase I isoform gamma-3 (Homo sapiens) (UniProt Q9Y6M4); details: at 1 µM
[14] = molecular target: Cyclin-dependent kinase 1 (Homo sapiens) (UniProt P06493); details: at 0.1 µM
[15] = molecular target: Cyclin-dependent kinase 1 (Homo sapiens) (UniProt P06493); details: at 1 µM
[16] = molecular target: Cyclin-dependent kinase 2 (Homo sapiens) (UniProt P24941); details: at 0.1 µM
[17] = molecular target: Cyclin-dependent kinase 2 (Homo sapiens) (UniProt P24941); details: at 1 µM
[18] = molecular target: Cyclin-dependent kinase 2 (Homo sapiens) (UniProt P24941); details: at 0.1 µM; remark: listed apart in the source
[19] = molecular target: Cyclin-dependent kinase 2 (Homo sapiens) (UniProt P24941); details: at 1 µM; remark: listed apart in the source
[20] = molecular target: CDK3/Cyclin E (Homo sapiens) (UniProt P24864+Q00526); details: at 0.1 µM;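 also: reported percentages are mean inhibition values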
CDK3/Cyclin E (Homo sapiens), sequence (P24864 whole entry, looked up): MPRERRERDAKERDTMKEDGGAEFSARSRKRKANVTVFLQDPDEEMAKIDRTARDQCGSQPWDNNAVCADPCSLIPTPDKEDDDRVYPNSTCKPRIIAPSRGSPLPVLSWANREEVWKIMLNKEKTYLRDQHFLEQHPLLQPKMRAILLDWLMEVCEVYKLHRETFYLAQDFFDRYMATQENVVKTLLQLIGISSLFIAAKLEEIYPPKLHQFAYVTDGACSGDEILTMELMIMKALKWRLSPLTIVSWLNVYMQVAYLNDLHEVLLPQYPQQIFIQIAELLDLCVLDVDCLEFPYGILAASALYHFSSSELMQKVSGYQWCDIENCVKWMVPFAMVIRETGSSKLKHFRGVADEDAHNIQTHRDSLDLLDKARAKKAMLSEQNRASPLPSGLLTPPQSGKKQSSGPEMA
CDK3/Cyclin E (Homo sapiens), sequence (Q00526 whole entry, looked up): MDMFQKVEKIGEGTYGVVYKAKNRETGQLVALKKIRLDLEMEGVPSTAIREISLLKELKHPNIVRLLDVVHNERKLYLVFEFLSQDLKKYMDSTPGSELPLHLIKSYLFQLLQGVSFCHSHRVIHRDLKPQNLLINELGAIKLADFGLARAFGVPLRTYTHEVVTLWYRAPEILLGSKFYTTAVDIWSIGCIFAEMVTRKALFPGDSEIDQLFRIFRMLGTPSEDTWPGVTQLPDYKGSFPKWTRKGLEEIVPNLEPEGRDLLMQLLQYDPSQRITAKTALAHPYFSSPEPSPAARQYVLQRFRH

Cyclin-dependent kinase 1 (Homo sapiens), sequence (P06493 whole entry, looked up): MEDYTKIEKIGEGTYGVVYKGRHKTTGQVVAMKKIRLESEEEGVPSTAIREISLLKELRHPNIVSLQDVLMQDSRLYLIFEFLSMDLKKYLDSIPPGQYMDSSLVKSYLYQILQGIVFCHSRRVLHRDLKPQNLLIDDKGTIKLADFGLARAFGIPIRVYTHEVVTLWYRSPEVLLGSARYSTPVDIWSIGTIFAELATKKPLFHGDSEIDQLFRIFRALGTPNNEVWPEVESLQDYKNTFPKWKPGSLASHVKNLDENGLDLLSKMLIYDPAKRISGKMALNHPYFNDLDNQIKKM
Casein kinase I isoform alpha (Homo sapiens), sequence (P48729 2-337 limits assumed): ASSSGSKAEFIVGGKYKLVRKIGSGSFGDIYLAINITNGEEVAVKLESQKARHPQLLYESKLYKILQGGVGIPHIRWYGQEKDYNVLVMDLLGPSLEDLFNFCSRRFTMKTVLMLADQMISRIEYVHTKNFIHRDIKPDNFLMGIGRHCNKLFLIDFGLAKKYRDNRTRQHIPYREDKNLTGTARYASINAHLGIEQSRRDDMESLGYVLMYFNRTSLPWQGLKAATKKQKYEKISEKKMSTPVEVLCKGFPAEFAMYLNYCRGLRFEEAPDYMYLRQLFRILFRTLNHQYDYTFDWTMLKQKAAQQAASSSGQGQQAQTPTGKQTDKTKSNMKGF
Casein kinase I isoform gamma-2 (Homo sapiens), sequence (P78368 whole entry, looked up, canonical isoform): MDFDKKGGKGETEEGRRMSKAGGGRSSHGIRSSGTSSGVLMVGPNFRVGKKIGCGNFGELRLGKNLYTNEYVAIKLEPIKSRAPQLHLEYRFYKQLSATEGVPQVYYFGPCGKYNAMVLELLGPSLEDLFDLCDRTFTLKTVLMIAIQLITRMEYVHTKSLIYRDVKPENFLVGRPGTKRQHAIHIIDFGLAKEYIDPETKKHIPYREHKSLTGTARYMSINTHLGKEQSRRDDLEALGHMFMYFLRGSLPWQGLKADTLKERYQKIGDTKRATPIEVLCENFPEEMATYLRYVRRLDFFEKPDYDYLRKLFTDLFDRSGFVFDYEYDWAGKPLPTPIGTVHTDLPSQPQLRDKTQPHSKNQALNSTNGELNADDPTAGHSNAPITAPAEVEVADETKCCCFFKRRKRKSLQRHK
Casein kinase I isoform gamma-3 (Homo sapiens), sequence (Q9Y6M4 whole entry, looked up, canonical isoform): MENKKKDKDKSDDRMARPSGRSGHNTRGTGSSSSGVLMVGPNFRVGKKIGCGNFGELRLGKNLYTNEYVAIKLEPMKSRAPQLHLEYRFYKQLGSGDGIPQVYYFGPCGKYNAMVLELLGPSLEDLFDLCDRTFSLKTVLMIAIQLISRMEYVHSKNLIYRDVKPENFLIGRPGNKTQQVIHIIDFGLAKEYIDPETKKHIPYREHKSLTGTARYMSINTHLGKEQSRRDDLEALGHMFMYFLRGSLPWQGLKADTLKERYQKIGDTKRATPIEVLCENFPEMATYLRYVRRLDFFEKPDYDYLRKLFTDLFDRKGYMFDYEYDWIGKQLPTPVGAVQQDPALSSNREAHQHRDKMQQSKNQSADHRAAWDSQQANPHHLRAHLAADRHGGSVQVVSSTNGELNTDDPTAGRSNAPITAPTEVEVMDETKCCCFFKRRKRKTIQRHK
Casein kinase I isoform gamma-1 (Homo sapiens), sequence (Q9HCP0 whole entry, looked up, canonical isoform): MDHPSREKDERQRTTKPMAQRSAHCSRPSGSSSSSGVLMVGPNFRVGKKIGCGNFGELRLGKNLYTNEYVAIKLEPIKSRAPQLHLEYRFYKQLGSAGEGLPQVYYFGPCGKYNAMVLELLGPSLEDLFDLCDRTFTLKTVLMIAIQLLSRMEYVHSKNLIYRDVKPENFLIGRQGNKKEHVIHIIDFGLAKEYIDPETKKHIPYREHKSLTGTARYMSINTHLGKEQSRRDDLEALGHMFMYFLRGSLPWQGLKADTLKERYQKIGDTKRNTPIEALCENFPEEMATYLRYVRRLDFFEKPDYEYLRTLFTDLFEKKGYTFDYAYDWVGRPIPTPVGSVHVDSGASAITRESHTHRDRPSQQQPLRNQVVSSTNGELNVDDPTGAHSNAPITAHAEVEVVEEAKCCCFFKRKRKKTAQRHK

Row | Compound | inhibition [1] [%] | inhibition [2] [%] | inhibition [3] [%] | inhibition [4] [%] | inhibition [5] [%] | inhibition [6] [%] | inhibition [7] [%] | inhibition [8] [%] | inhibition [9] [%] | inhibition [10] [%] | inhibition [11] [%] | inhibition [12] [%] | inhibition [13] [%] | inhibition [14] [%] | inhibition [15] [%] | inhibition [16] [%] | inhibition [17] [%] | inhibition [18] [%] | inhibition [19] [%] | inhibition [20] [%]
1 | O=C(Nc1ccc(Oc2ccc3[nH]c(NC(=O)c4ccccc4)nc3c2)cc1)Nc1cc(C(F)(F)F)ccc1F | 4.56 | 2.04 | 0.69 | 1.68 | 0.74 | 3.86 | 3.79 | 2.09 | 2.88 | 1.66 | 2.09 | 1.5 | 2.93 | 0.28 | 3.27 | 0.68 | 4.24 | 2.28 | 4.67 | 1.65
2 | C#Cc1cccc(Nc2ncnc3ccc(OCCCCNCCS(C)(=O)=O)cc23)c1 | 8.32 | 6.03 | 6.34 | 2.32 | 2.71 | 2.51 | 7.93 | 0.79 | 1.77 | 0.57 | 1.61 | -0.3 | 0.33 | -2.94 | -2.94 | -1.15 | -0.68 | 0.97 | 1.11 | 3.19
3 | C/C(Nc1ccc(S(N)(=O)=O)cc1)=C1/C(=O)Nc2ccccc21 | 4.75 | 0.79 | 5.46 | -0.65 | 1.13 | 2.64 | 8.53 | -0.74 | 6.33 | 1.03 | 18.7 | -1.23 | 19.1 | 0.68 | 14.5 | 7.75 | 56 | 8.8 | 48.1 | 9.17
4 | O=C(Nc1n[nH]c2nc(-c3ccc(O)cc3)c(Br)cc12)C1CC1 | 22.6 | 5.99 | 5.96 | 3.73 | 4.53 | 4.72 | 5.83 | 4.64 | 5.67 | 4.14 | 7.38 | 1.39 | 4.72 | 24.2 | 64.2 | 63.1 | 108 | 36.5 | 73 | 27.5
5 | O=C(NCC1CC1)c1ccc(-c2cccc(C(=O)NC3CC3)c2)cc1 | 0.69 | 2.17 | -0.94 | 0.33 | -1.83 | 2.21 | 3.38 | 2.43 | 3.84 | 1.59 | 2.47 | 0.19 | 2.3 | -0.46 | 1.27 | 1.17 | 9.03 | 2.3 | 2.72 | -0.72
6 | N#Cc1ccc(Oc2nccc(-c3c(-c4ccc(F)cc4)ncn3C3CCNCC3)n2)cc1 | 3.03 | 3.77 | 4.18 | 1.71 | 4.59 | 4.15 | 10.1 | 3.79 | 5.9 | 3.52 | 5.15 | 1.83 | 5.34 | 0.28 | 1.02 | 0.77 | 1.99 | 1.81 | 2.89 | -1.88
7 | Fc1ccc(-c2ncn(C3CCNCC3)c2-c2ccnc(Oc3ccc4c(c3)OCO4)n2)cc1 | 4.07 | 4.2 | 4.17 | 2.83 | 4.26 | 6.52 | 31 | 5.84 | 13.1 | 4.86 | 9.12 | 4.73 | 17.9 | 0.2 | 1.39 | 1.83 | 3.44 | 3.24 | 6.04 | -0.22
